Source: PubChem BioAssay (NCI)
Several values for one entry are separate records, joined by “and”; a condition that tells them apart may be missing. Equal values may be shown once. The panel holds about 83,000 compounds, 20% with a hit somewhere; the sample as a whole holds those more often.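 96-well plates, one dose, 48 hours. Percent growth reported; active if below 10.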 Values without a mark were called inactive. Activity calls are given as the source filed them.

Tested on: MDA-MB-468 breast
Experiment: NCI-60 one-dose screen, 48 h (100 = growth as untreated, 0 = no growth, -100 = all killed)
Details: 10 µM unless noted

Compound	growth
CN1CCN(c2ccc(Nc3ncc4[nH]c(=O)n(Cc5ccccc5N)c4n3)cc2)CC1	111%
O=C1CC(c2ccccc2)Cc2nc3ccc(Cl)cc3cc21 (stereo not given)	10.2%
CCN(CC)CCC(C(=O)O)(c1ccccc1)c1ccccc1	120%
COC(=O)c1cc2oc(/C=N/NC(=O)c3cc4oc(-c5cccc(C(F)(F)F)c5)cc4[nH]3)cc2n1Cc1ccccc1	106%
CN(C)c1ccc(-c2cc(-c3ccc(Nc4nc(Nc5ccccc5)nc(Nc5ccc(Cl)cc5)n4)cc3)nc(N)n2)cc1	74.3%
CCCCCN1C=C/C(=C\C(=O)N(C)c2ccccc2Br)c2ccccc21	71.2%
CCCCCCCCCCCCCCCCCCOc1ccccc1CC(=O)OCC[N+](C)(C)C	-38.9% (active)
COC(=O)c1c2c(c(C)[n+]([O-])c1C)C(=O)C(NCc1cccc(Cl)c1)=CC2=O	-26.3% (active)
CC(C)(C)OC(=O)N1C/C(=C\c2ccoc2)C(=O)/C(=C/c2ccoc2)C1	97.3%
CC(C)CCSc1nc(Nc2ccccc2)c(C#N)c(-c2ccccc2)n1	43.4%
Clc1ccc(CN2COc3c(ccc4cccnc34)C2)cc1Cl	-71.9% (active)
NC(=S)N/N=C/c1ccc(Cl)cc1	97.3%
O=C1N/C(=N/N=C(c2ccccc2)c2ccccc2)S/C1=C\c1ccc(Br)cc1	103%
CC1=NOC(=O)/C1=C\c1ccc(O)cc1	103%
CCN1C(=O)N[C@H]2[C@@H]3NC(=O)c4ccc(Cl)n4[C@@H]3C[C@]21O	-6.44% (active)
N#Cc1nc(-c2ccccc2)oc1S(N)(=O)=O	41.1%
COc1c(C)cnc(CSc2nc(-c3ccc(C)cc3)cn2-c2ccc(Cl)cc2)c1C	114%
O=[N+]([O-])c1ccc2nc(N/N=C/c3ccc(O)cc3)sc2c1	64.2%
C/C(=C\CCc1ccoc1)CC/C=C(\C)CCCC1COC(=O)C1 (stereo not given)	97.4%
COc1cc(-c2nn(C(C)(C)C)cc2-c2ccnc(NCCCNS(=O)(=O)c3ccc(F)cc3)n2)ccc1Cl	72.9%

Compound	growth
Fc1ccc(-n2cc(COc3ncnc4sc5c(c34)CCCC5)nn2)cc1Cl	106%
CCCCCCCCCCC(C[N+](C)(C)C/C=C/c1ccccc1)C(O)c1ccccc1 (stereo not given)	-69.4% (active)
Cc1ccc(C2=NN(C)C(=O)C3(CCCC3)C2)cc1	98.7%
O=C1c2ccccc2C(=O)c2cc(Cn3cc[n+](Cc4ccc5ccccc5c4)c3)ccc21	-32.2% (active)
CCn1cc(C(=O)O)c(=O)c2cc(F)c(N3CCNCC3)cc21	93.2%
CN1CCN(Cc2ccc(NC(=O)c3cncc(C#Cc4cnc5ccc(OC6CCOCC6)nn45)c3)cc2C(F)(F)F)CC1	-62.5% (active)
O=C(NCCCl)Nc1nccnc1OCc1ccc(F)cc1	102%
CN(C)c1ccc(-c2ccc(-c3ccc(C(=N)N)cc3)s2)cc1	-69.7% (active)
NC(=O)NCCCC(N)C(=O)O (stereo not given)	107%
O=C(Nc1cccc(-n2cc(-c3ccncc3)c(-c3ccc(Cl)c(O)c3)n2)c1)c1ccccc1	64.1%
C=C1C(=O)O[C@H]2[C@H]1CC/C(COC(=O)NCc1ccc(Cn3c(=O)sn(CCCI)c3=O)cc1)=C\CC[C@@]1(C)O[C@@H]21	-28.8% (active)
O=C(Nc1ccc(-n2cc(-c3ccncc3)c(-c3ccc(O)c(Cl)c3)n2)cc1)Nc1ccc(Cl)c(C(F)(F)F)c1	-6.63% (active)
C=C1C[C@@]2(C)C(CC[C@]3(C)C2CC=C2C4CC(C)(C)C[C@@H](OC(=O)/C(C)=C\C)[C@]4(C(=O)O)CC[C@]23C)C(C)(C)C1=O (stereo not given in full)	-23.9% (active)
CC(C)(C)OC(=O)N1Cc2cc3ccccc3nc2C1CO (stereo not given)	71.7%
O=C(CN1C=NC2C(N3CCOCC3)=NC=NC21)c1ccc(Br)cc1 (stereo not given)	99%
Cc1cc(NCc2cc(Nc3ccnc4cc(Cl)ccc34)ccc2F)nc(N2CCCC2)n1	-35.4% (active)
C=CC1=C(C(=O)O)N2C(=O)[C@@H](NC(=O)/C(=N\O)c3csc(N)n3)[C@H]2SC1 (stereo in doubt)	96.1%
C(#CCN1CCOCC1)CCCN1CCOCC1	93.6% and 110%
CC(=O)Oc1ccc(OC(C)=O)c2ccccc12	-53.2% (active)
CN(C)CCCn1c2c(c3cc(-c4cccc(S(N)(=O)=O)c4)ccc3c1=O)C(=O)c1ccccc1-2	88.5%
